# Data as given in the supplement of paper PMC3545927.
# The other results are listed elsewhere or left out. No count for the full screen is at hand.
# B1: HC439 (peptide)
# chain: CASTGFTKVCAGNASASA
# B2: HC396 (peptide)
# chain: CAPISYANGSAGNASASA
# B3: HC1680 (peptide)
# chain: CACEECSQHLAGNASASA
# B4: FS-1707 (peptide)
# chain: CARFYRSRKKAGNASASA
# B5: FS-2900 (peptide)
# chain: CARDARRLKEAGNASASA
# B6: HC1203 (peptide)
# chain: CAVSAEEYVEAGNASASA
# B7: FS-355 (peptide)
# chain: CALNRRRRREAGNASASA
# B8: FS-921 (peptide)
# chain: CAVFARHLREAGNASASA
# B9: FS-494 (peptide)
# chain: CARRNRRRREAGNASASA
# B10: FS-456 (peptide)
# chain: CALHGRRRREAGNASASA
# B11: HC1960 (peptide)
# chain: CACCTTPCSGAGNASASA
# B12: HC581 (peptide)
# chain: CAWCLWWLQYAGNASASA
# B13: HC435 (peptide)
# chain: CAWFGCTWMNAGNASASA
# B14: HC392 (peptide)
# chain: CATDFDQGWGAGNASASA
# B15: HC1095 (peptide)
# chain: CAMSGEVPSTAGNASASA
# B16: NE1 (peptide)
# chain: CAGGGGGGGGAGNASASA
# B17: FS-1468 (peptide)
# chain: CAMSGRRLREAGNASASA
# B18: FS-1318 (peptide)
# chain: CAEGGRRRREAGNASASA
# B19: FS-427 (peptide)
# chain: CAGGGRTRREAGNASASA
# B20: HC1355 (peptide)
# chain: CAPPLEGEPGAGNASASA
# B21: FS-1198 (peptide)
# chain: CAGKSLKKRSAGNASASA
# B22: FS-161 (peptide)
# chain: CAGKSVKKRSAGNASASA
# B23: HC1445 (peptide)
# chain: CAPEKGGRKPAGNASASA
# B24: HC1186 (peptide)
# chain: CATCRNMWSGAGNASASA
# B25: HC2144 (peptide)
# chain: CAIVVTSTWVAGNASASA
# B26: FS-337 (peptide)
# chain: CAIFWRKKRKAGNASASA
# B27: FS-824 (peptide)
# chain: CALLVRKKRKAGNASASA
# B28: FS-1278 (peptide)
# chain: CASGSKKKRKAGNASASA
# B29: FS-1339 (peptide)
# chain: CAHLVRKKRKAGNASASA
# B30: HC1267 (peptide)
# chain: CAATCTANHDAGNASASA
# B31: HC1463 (peptide)
# chain: CAAVMGSSYGAGNASASA
# B32: HC545 (peptide)
# chain: CALVFFCFAWAGNASASA
# B33: FS-1443 (peptide)
# chain: CAAKRRTRRQAGNASASA
# B34: HC1441 (peptide)
# chain: CAKNEVFCVQAGNASASA
# B35: FS-521 (peptide)
# chain: CAAKRRFRRQAGNASASA
# B36: HC956 (peptide)
# chain: CAATVCARAQAGNASASA
# B37: FS-453 (peptide)
# chain: CAKSNRFRRQAGNASASA
# B38: HC167 (peptide)
# chain: CARNTNRRPQAGNASASA
# B39: FS-1598 (peptide)
# chain: CAKYNRGRRKAGNASASA
# B40: FS-1018 (peptide)
# chain: CAKNNRGRRQAGNASASA
# B41: HC1973 (peptide)
# chain: CAERTTPCSGAGNASASA
# B42: HC106 (peptide)
# chain: CAVVCCFMSYAGNASASA
# B43: HC7 (peptide)
# chain: CAMEEWSQHLAGNASASA
# B44: FS-1001 (peptide)
# chain: CAGMLRQRRPAGNASASA
# B45: FS-783 (peptide)
# chain: CAGKRRFRRQAGNASASA
# B46: FS-2121 (peptide)
# chain: CAKARRFVEQAGNASASA
# Target: furin, P09958
# Sequence (P09958 whole entry): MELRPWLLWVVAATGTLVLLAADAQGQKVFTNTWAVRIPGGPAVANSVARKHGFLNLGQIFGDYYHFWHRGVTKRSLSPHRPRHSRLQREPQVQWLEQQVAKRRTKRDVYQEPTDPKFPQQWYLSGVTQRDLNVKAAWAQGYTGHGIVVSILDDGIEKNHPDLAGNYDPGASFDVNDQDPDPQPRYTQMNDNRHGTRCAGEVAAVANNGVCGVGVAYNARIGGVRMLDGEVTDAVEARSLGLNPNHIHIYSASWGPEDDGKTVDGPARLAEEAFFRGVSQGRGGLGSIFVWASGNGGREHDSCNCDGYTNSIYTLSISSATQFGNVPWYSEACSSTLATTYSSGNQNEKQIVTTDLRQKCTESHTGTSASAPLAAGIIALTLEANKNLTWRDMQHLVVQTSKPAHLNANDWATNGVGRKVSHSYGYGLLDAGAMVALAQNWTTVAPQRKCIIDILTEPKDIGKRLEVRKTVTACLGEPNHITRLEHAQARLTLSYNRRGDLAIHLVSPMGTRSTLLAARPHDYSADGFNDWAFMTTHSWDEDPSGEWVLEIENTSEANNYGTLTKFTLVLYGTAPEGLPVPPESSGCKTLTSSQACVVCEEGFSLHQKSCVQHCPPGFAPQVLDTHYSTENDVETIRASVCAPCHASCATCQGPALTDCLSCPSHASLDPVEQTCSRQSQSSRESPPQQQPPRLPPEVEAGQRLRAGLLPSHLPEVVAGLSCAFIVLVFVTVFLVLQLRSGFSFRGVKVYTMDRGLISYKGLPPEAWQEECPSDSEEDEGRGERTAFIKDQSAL
# Experiment: furin cleavage Z-score vs untreated control; higher = more cleavage, active = 3.5 or more, inactive = 1 or less, 8 variable residues between constant flanks
# Outline: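 Purified furin cleaved 8-mer peptides that were fused to a cDNA oligonucleotide and held on magnetic beads by their N-terminus. Each 0.01 ml reaction used a 1:10 enzyme:substrate ratio in 50 mM HEPES pH 7.5 with CaCl2 and NaCl and ran 7.5, 15 or 30 min. Released DNA was adapter-tagged by PCR and sequenced, and read counts gave abundance. The cleavage Z-score came from log counts against furin-free reactions, lowess-adjusted and scaled by median absolute deviation.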
Sequence,furin cleavage Z-score (7.5 min),furin cleavage Z-score (15 min),furin cleavage Z-score (30 min)
B1,0.727 (inactive),-0.241 (inactive),0.58 (inactive)
B2,0.358 (inactive),-0.237 (inactive),0.768 (inactive)
B3,-0.324 (inactive),-2.23 (inactive),-0.379 (inactive)
B4,0.676 (inactive),1.31,0.114 (inactive)
B5,0.375 (inactive),-1.38 (inactive),-0.471 (inactive)
B6,-1.9 (inactive),0.0508 (inactive),0.782 (inactive)
B7,12.7 (active),12.9 (active),8.21 (active)
B8,5.03 (active),6.28 (active),4.54 (active)
B9,12 (active),13.6 (active),9.7 (active)
B10,12.8 (active),11.9 (active),10.7 (active)
B11,-1.19 (inactive),-0.424 (inactive),-0.858 (inactive)
B12,-0.105 (inactive),-0.224 (inactive),-0.828 (inactive)
B13,-0.725 (inactive),1.68,1.37
B14,-0.591 (inactive),-2.3 (inactive),-1.94 (inactive)
B15,-0.208 (inactive),-0.846 (inactive),0.503 (inactive)
B16,1.03,0.409 (inactive),1.54
B17,3.25,3.96 (active),3.6 (active)
B18,4.58 (active),3.64 (active),2.94
B19,3.88 (active),3.57 (active),2.42
B20,0.988 (inactive),0.95 (inactive),0.522 (inactive)
B21,10.8 (active),8.86 (active),8.35 (active)
B22,8.72 (active),12 (active),9.51 (active)
B23,0.667 (inactive),-1.91 (inactive),-0.0787 (inactive)

Sequence,furin cleavage Z-score (7.5 min),furin cleavage Z-score (15 min),furin cleavage Z-score (30 min)
B24,1.45,1.34,0.472 (inactive)
B25,0.282 (inactive),-0.196 (inactive),0.858 (inactive)
B26,4.37 (active),3.52 (active),5.53 (active)
B27,9.19 (active),10.5 (active),8.06 (active)
B28,-1.57 (inactive),0.447 (inactive),0.492 (inactive)
B29,10.2 (active),11.5 (active),10.3 (active)
B30,-0.592 (inactive),0.126 (inactive),0.634 (inactive)
B31,-0.652 (inactive),0.469 (inactive),-0.776 (inactive)
B32,-0.625 (inactive),-0.493 (inactive),-2.31 (inactive)
B33,9.31 (active),8.38 (active),7.06 (active)
B34,-0.977 (inactive),-0.752 (inactive),-0.637 (inactive)
B35,11.3 (active),11.5 (active),9.92 (active)
B36,-0.452 (inactive),0.685 (inactive),-0.234 (inactive)
B37,9.35 (active),7.39 (active),5.76 (active)
B38,0.367 (inactive),0.97 (inactive),-0.345 (inactive)
B39,-1.68 (inactive),1.26,2.34
B40,8.48 (active),8.87 (active),9.25 (active)
B41,-0.657 (inactive),0.759 (inactive),0.0382 (inactive)
B42,0.2 (inactive),-0.139 (inactive),-1.5 (inactive)
B43,-0.124 (inactive),0.451 (inactive),0.398 (inactive)
B44,-1.01 (inactive),-1.53 (inactive),-1.03 (inactive)
B45,8.34 (active),7.16 (active),6.56 (active)
B46,-0.772 (inactive),0.447 (inactive),-0.0659 (inactive)
